This passage reports outcome and AC50 results from PubChem BioAssay (EPA / NIEHS).

Test [1] in a line: ATG_PPRE_CIS: Attagene CIS-FACTORIAL HepG2 Assay for human Peroxisome Proliferator-activated Response Element (PPRE) (AID 2282958). The note with it: HepG2 PPRE cis-element reporter, Attagene transcription factor profiling; actives raise or lower the signal. The method, boiled down:
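HepG2 cells transiently transfected with multiplexed cis-element reporter units measure endogenous transcription factor activity. After 24 h compound exposure, reporter mRNA is quantified by RT-PCR, 6-FAM labeling, HpaI digestion and capillary electrophoresis; bidirectional fits are made against DMSO baseline.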

Test [2] in a line: ATG_RORE_CIS: Attagene CIS-FACTORIAL HepG2 Assay for human RAR-related Orphan Receptor Element (RORE) (AID 2282959). The note with it: HepG2 Attagene cis-factorial RORE reporter, mRNA; actives raise or lower the signal. The method, boiled down:
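HepG2 cells transiently transfected with multiple cis-element reporter transcription units, exposed to chemical for 24 h. Reporter mRNA quantified by RT-PCR, 6-FAM primer-extension labeling, HpaI digestion and capillary electrophoresis; bidirectional fit versus DMSO baseline.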

A short description of test [3]: ATG_Sox_CIS: Attagene CIS-FACTORIAL HepG2 Assay for human SRY-box transcription factor (SOX) (AID 2282960). The following applies: HepG2 Attagene cis-factorial SOX reporter, mRNA; actives raise or lower the signal. An outline of the steps:
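HepG2 cells transiently transfected with cis-element-driven multiple reporter transcription units, dosed 24 h; reporter mRNA measured by RT-PCR, FAM labelling, HpaI digestion and capillary electrophoresis. Bidirectional fit versus DMSO baseline.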

Test [4] deals with Transcription factor Sp1 (Homo sapiens) (UniProt P08047). The test can be described thus: ATG_Sp1_CIS: Attagene CIS-FACTORIAL HepG2 Assay for human Specificity Protein 1 (Sp1) (AID 2282961). The following applies: HepG2 Sp1 cis-reporter transcription, actives raise or lower the signal. The method, boiled down:
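HepG2 cells transiently transfected with multiple reporter transcription units driven by cis-regulatory elements; Sp1-responsive reporter mRNA measured 24 h after dosing by RT-PCR and capillary electrophoresis fluorescence, fitted bidirectionally against DMSO baseline.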

A short description of test [5]: ATG_SREBP_CIS: Attagene CIS-FACTORIAL HepG2 Assay for human Sterol Regulatory Element Binding (SREBP) (AID 2282962). The note with it: HepG2 Attagene cis-factorial SREBP reporter, mRNA; actives raise or lower the signal. An outline of the steps:
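mRNA induction of transfected cis-promoter reporters in HepG2 cells, 24 h post-dose. Detection: RT-PCR with 6-FAM-labelled products, HpaI digest, capillary electrophoresis. DMSO served as negative control and baseline.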

Test [6] concerns the target Signal transducer and activator of transcription 3 (Homo sapiens) (UniProt P40763). The test can be described thus: ATG_STAT3_CIS: Attagene CIS-FACTORIAL HepG2 Assay for human Signal Transducer and Activator of Transcription 3 (STAT3) (AID 2282963). The following applies: HepG2, Attagene cis-factorial STAT3 reporter transcription; actives raise or lower the signal. An outline of the steps: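 HepG2 cells transiently transfected with multiple cis-element-driven reporter units report endogenous transcription factor activity. After 24 h compound exposure, reporter mRNA is measured by RT-PCR, 6-FAM labelling, HpaI digestion and capillary electrophoresis. Fitted bidirectionally versus DMSO.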

Test [7] can be described thus: ATG_TA_CIS: Attagene CIS-FACTORIAL HepG2 Assay for human TA Basal Promoter (AID 2282964). The following applies: HepG2 Attagene CIS-factorial TA basal promoter reporter; actives raise or lower the signal. An outline of the steps: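 Background internal-marker endpoint from a 52-component HepG2 cis-reporter panel. Cells treated 24 h; reporter transcripts quantified via RT-PCR and CE fluorescence against DMSO baseline.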

A short description of test [8]: ATG_TCF_b_cat_CIS: Attagene CIS-FACTORIAL HepG2 Assay for human T-Cell-Factor with beta-catenin (TCF/b-cat) (AID 2282965). The note with it: HepG2 TCF/beta-catenin cis-reporter transcription, actives raise or lower the signal. The method, boiled down:
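HepG2 cells transiently transfected with cis-promoter-driven multiplexed reporter units; reporter mRNA measured 24 h after dosing by RT-PCR, FAM labelling, HpaI digestion and capillary electrophoresis. Bidirectional fitting relative to DMSO baseline.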

Test [9] can be described thus: ATG_TAL_CIS: Attagene CIS-FACTORIAL HepG2 Assay for human TAL Basal Promoter (AID 2282966).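 Note: background control endpoint measuring basal TAL promoter reporter mRNA not a specific factor.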 The following applies: HepG2 Attagene cis-factorial TAL promoter reporter; actives raise or lower the signal. An outline of the steps: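 HepG2 cells were transiently transfected with promoter-driven multiplexed reporter units and dosed for 24 h. Reporter mRNA was measured by RT-PCR with capillary electrophoresis fluorescence; bidirectional fits used DMSO as baseline, serving as a background control.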

Test [10] in a line: ATG_TGFb_CIS: Attagene CIS-FACTORIAL HepG2 Assay for human Transforming Growth Factor (TGF) (AID 2282967). The note with it: HepG2 Attagene CIS TGFb reporter, mRNA transcription; actives raise or lower the signal. The method, boiled down: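 Liver HepG2 line, cis-factorial reporter panel, 24 h dosing. Quantitation: RT-PCR products labeled with 6-FAM, cut with HpaI, resolved by capillary electrophoresis; DMSO-referenced bidirectional analysis.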

Test [11] is described as follows: ATG_VDRE_CIS: Attagene CIS-FACTORIAL HepG2 Assay for human Vitamin D Receptor Element (VDRE) (AID 2282968). The following applies: HepG2 VDRE cis-reporter transcription, actives raise or lower the signal. The method, boiled down:
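Transiently transfected HepG2 cells carrying cis-regulated reporter transcription units were exposed for 24 h. Reporter mRNA was measured by RT-PCR with fluorescent labelling and capillary electrophoresis, and fitted in both directions against DMSO.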

For test [12], the target named is Estrogen receptor (Homo sapiens) (UniProt P03372). The test can be described thus: ATG_ERa_TRANS: Attagene TRANS-FACTORIAL HepG2 Assay for human Estrogen Receptor alpha (ERa) (AID 2282970; active = hit-call score of the fitted dose curve at least 0.9, where 1 is the maximum). The note with it: HepG2 Attagene TRANS ERa GAL4 reporter, mRNA. An outline of the steps:
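HepG2 cells transiently transfected with multiplexed GAL4-UAS reporter units; ERa activity read via exogenous chimeric NR-Gal4 protein. After 24 hour compound exposure, reporter mRNA measured by RT-PCR with 6-FAM labelling and capillary electrophoresis; gain-of-signal fitted relative to DMSO.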

Test [13] deals with X-box-binding protein 1 (Homo sapiens) (UniProt P17861). The test is described as follows: ATG_Xbp1_CIS: Attagene CIS-FACTORIAL HepG2 Assay for human X-box Binding Protein 1 (XBP1) (AID 2282972). The following applies: HepG2 XBP1 cis-element reporter, Attagene multiplex; actives raise or lower the signal. An outline of the steps:
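Fluorescence-labelled cDNA fragments from reporter transcripts, separated by capillary electrophoresis, give the signal. Source: HepG2 cells transfected with promoter-driven reporter units, harvested 24 h post-dose. DMSO served as reference for bidirectional curve fitting.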

A short description of test [14]: ATG_M_19_TRANS: Attagene TRANS-FACTORIAL HepG2 Assay for M19 Transcription Factor (Internal Marker) (AID 2282974; active = hit-call score of the fitted dose curve at least 0.9, where 1 is the maximum). The following applies: HepG2 Attagene TRANS-FACTORIAL M19 internal marker reporter. An outline of the steps: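 HepG2 cells transiently transfected with multiple GAL4-UAS reporter transcription units were exposed to chemicals for 24 h. Reporter mRNA was read by RT-PCR, 6-FAM primer extension, HpaI digestion and capillary electrophoresis; gain of signal fitted relative to DMSO.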

Test [15] in a line: ATG_GAL4_TRANS: Attagene TRANS-FACTORIAL HepG2 Assay for GAL4 (Internal Marker) (AID 2282976; active = hit-call score of the fitted dose curve at least 0.9, where 1 is the maximum). The following applies: HepG2 Attagene TRANS GAL4 internal marker reporter. An outline of the steps: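 HepG2 cells transiently transfected with multiplexed GAL4-UAS reporter constructs were dosed for 24 h. Reporter mRNA was measured by RT-PCR, 6-FAM primer extension, HpaI digestion and capillary electrophoresis, and gain of signal was fitted relative to DMSO.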

Test [16] has as its target Estrogen-related receptor gamma (Homo sapiens) (UniProt P62508). The test is described as follows: ATG_ERRg_TRANS: Attagene TRANS-FACTORIAL HepG2 Assay for human Estrogen-Related Receptor gamma (ERRg) (AID 2282977; active = hit-call score of the fitted dose curve at least 0.9, where 1 is the maximum;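 note: hits increase reporter signal over DMSO so potencies reflect activators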). The note with it: HepG2 Attagene TRANS reporter, ERRg transactivation. The method, boiled down:
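HepG2 cells transiently transfected with multiplexed GAL4-UAS reporter units driven by chimeric NR-Gal4 proteins; 24 h exposure. Reporter mRNA quantified by RT-PCR, fluorescent labelling, HpaI digestion and capillary electrophoresis; gain of signal vs DMSO.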

Test [17] has as its target Glucocorticoid receptor (Homo sapiens) (UniProt P04150). The test is described as follows: ATG_GR_TRANS: Attagene TRANS-FACTORIAL HepG2 Assay for human Glucocorticoid Receptor (GR) (AID 2282978; active = hit-call score of the fitted dose curve at least 0.9, where 1 is the maximum;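 note: activators score as hits since higher reporter transcript over DMSO is fitted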). The following applies: HepG2 Attagene TRANS GR reporter, mRNA transcription. An outline of the steps:
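HepG2 cells transiently transfected with multiplexed reporter units in which chimeric NR-GAL4 proteins drive GAL4-UAS reporters; 24 h compound exposure. Reporter mRNA measured by RT-PCR, 6-FAM labelling, HpaI digestion and capillary electrophoresis; gain-of-signal fitted versus DMSO.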

The target of test [18] is Bile acid receptor (Homo sapiens) (UniProt Q96RI1). The test can be described thus: ATG_FXR_TRANS: Attagene TRANS-FACTORIAL HepG2 Assay for Farnesoid X Receptor (FXR) (AID 2282979; active = hit-call score of the fitted dose curve at least 0.9, where 1 is the maximum;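 note: hits raise reporter mRNA above DMSO so AC50 marks FXR activation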). The following applies: HepG2 Attagene TRANS FXR-GAL4 reporter transcription. An outline of the steps: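 HepG2 cells transiently transfected with reporter constructs in which a chimeric FXR-GAL4 protein drives a GAL4-UAS reporter; 24 h compound exposure. Reporter mRNA measured by RT-PCR, FAM labelling, HpaI digestion and capillary electrophoresis; gain-of-signal versus DMSO.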

The target in test [19] is Nuclear receptor subfamily 1 group I member 3 (Homo sapiens) (UniProt Q14994). The test is described as follows: ATG_CAR_TRANS: Attagene TRANS-FACTORIAL HepG2 Assay for human Constitutive Androstane Receptor (CAR) (AID 2282969; active = hit-call score of the fitted dose curve at least 0.9, where 1 is the maximum;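 note: activators raise reporter mRNA above DMSO so AC50 marks induction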). The note with it: HepG2 Attagene TRANS-FACTORIAL CAR reporter. An outline of the steps:
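HepG2 cells transiently transfected with GAL4-UAS reporter units; TRANS format reads activity of exogenous chimeric NR-Gal4 protein. After 24 h dosing, reporter mRNA quantified by RT-PCR, 6-FAM labelling and capillary electrophoresis; gain of signal fitted against DMSO.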

In test [20] the target is Steroid hormone receptor ERR1 (Homo sapiens) (UniProt P11474). The test can be described thus: ATG_ERRa_TRANS: Attagene TRANS-FACTORIAL HepG2 Assay for human Estrogen-Related Receptor alpha (ERRa) (AID 2282971; active = hit-call score of the fitted dose curve at least 0.9, where 1 is the maximum). The following applies: HepG2 Attagene TRANS reporter, ERRa transactivation. The method, boiled down:
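HepG2 cells transiently transfected with multiplexed GAL4-UAS reporter units reading chimeric ERRa-Gal4 activity; 24 h compound exposure. Reporter mRNA measured by RT-PCR, 6-FAM labelling, HpaI digest and capillary electrophoresis; gain of signal fitted versus DMSO baseline.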

Records with an inconclusive call do not appear. Where a structure was tested more than once in an assay, its records may differ in their call. Active and inactive are the calls of the source. Rule for the calls, unless noted: active = hit-call score of the fitted dose curve at least 0.9, where 1 is the maximum; inactive = score below 0.9.

Sequence of Bile acid receptor (Homo sapiens) (Q96RI1 whole entry, looked up, the tested form may be a part): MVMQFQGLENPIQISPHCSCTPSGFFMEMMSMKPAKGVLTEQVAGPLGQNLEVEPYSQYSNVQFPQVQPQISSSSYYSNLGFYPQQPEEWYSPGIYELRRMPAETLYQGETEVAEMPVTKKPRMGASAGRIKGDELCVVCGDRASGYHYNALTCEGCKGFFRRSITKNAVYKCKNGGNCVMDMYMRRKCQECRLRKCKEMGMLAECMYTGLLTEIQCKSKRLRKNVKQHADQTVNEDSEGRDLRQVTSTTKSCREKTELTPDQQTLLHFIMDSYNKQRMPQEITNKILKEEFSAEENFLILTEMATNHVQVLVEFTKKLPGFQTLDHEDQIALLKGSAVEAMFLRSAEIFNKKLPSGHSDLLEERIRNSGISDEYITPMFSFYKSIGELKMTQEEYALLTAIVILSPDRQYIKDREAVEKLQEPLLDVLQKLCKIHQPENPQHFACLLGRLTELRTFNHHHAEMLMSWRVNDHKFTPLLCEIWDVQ
Sequence of Estrogen-related receptor gamma (Homo sapiens) (P62508 whole entry, looked up, the tested form may be a part): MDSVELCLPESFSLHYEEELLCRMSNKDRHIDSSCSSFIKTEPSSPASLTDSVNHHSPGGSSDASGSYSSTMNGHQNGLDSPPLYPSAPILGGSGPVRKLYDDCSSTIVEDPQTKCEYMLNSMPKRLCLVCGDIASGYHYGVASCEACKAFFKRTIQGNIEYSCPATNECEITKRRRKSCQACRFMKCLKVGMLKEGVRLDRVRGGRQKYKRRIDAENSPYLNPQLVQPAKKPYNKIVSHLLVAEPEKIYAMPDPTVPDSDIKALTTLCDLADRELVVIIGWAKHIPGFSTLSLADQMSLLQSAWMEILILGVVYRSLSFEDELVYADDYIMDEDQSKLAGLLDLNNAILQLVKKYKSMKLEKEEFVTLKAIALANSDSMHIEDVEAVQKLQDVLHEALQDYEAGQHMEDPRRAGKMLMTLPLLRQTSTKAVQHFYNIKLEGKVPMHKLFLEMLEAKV
Sequence of Signal transducer and activator of transcription 3 (Homo sapiens) (P40763 whole entry, looked up): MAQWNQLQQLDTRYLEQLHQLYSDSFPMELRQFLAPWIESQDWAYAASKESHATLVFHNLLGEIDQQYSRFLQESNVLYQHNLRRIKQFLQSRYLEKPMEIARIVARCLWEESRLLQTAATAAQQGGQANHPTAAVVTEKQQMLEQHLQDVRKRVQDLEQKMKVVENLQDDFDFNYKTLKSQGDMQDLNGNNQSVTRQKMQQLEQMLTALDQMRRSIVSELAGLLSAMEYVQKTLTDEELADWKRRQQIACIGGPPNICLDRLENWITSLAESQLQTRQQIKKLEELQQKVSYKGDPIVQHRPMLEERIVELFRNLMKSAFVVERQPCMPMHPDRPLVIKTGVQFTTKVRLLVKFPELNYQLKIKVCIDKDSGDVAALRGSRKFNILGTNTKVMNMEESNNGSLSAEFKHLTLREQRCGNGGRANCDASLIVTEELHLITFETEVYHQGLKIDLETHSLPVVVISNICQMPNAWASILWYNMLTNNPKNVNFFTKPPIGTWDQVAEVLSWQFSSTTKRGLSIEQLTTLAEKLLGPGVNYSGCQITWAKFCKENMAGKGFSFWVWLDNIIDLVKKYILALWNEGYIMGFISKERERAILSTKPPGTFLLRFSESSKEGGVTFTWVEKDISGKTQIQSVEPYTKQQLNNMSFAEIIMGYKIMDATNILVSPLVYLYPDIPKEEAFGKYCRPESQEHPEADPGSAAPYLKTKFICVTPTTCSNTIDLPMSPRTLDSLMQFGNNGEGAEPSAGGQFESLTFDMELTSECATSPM
Sequence of X-box-binding protein 1 (Homo sapiens) (P17861 whole entry, looked up, the tested form may be a part): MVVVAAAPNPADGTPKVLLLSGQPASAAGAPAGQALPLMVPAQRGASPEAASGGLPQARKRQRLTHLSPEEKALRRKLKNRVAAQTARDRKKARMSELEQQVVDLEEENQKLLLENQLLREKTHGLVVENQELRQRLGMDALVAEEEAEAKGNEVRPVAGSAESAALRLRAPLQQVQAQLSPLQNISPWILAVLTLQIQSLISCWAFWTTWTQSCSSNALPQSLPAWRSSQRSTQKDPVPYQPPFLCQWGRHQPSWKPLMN
Sequence of Transcription factor Sp1 (Homo sapiens) (P08047 whole entry, looked up): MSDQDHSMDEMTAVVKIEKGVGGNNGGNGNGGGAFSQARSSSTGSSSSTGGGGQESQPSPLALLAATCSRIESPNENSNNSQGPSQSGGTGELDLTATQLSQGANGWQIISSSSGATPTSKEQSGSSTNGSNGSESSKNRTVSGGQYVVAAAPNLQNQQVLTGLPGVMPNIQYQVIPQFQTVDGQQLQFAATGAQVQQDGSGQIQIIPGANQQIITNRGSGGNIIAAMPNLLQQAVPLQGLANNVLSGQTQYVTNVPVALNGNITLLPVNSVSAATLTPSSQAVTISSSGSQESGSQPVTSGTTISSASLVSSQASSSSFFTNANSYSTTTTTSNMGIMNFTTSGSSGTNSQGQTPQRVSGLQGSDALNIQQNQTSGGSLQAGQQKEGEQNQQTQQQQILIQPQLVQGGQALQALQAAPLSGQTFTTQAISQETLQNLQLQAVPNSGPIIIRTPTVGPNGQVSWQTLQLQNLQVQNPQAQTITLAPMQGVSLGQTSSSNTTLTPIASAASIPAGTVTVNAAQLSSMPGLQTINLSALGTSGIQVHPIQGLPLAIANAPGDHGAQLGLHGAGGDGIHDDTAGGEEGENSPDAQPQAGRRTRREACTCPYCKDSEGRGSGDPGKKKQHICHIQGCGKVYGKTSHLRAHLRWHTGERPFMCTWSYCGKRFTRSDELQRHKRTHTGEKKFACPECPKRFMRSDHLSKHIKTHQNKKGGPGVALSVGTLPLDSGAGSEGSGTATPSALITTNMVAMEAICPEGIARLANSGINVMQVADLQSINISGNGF
Sequence of Nuclear receptor subfamily 1 group I member 3 (Homo sapiens) (Q14994 whole entry, looked up, the tested form may be a part): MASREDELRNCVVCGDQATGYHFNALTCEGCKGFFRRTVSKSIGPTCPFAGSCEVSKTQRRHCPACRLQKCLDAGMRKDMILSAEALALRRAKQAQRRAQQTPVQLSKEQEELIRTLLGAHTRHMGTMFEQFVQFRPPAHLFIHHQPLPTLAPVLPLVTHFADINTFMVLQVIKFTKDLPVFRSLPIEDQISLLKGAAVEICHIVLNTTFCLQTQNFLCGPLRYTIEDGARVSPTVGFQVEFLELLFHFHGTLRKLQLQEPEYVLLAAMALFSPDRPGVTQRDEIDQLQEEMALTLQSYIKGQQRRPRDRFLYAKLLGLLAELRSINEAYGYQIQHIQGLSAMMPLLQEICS
Sequence of Estrogen receptor (Homo sapiens) (P03372 whole entry, looked up, the tested form may be a part): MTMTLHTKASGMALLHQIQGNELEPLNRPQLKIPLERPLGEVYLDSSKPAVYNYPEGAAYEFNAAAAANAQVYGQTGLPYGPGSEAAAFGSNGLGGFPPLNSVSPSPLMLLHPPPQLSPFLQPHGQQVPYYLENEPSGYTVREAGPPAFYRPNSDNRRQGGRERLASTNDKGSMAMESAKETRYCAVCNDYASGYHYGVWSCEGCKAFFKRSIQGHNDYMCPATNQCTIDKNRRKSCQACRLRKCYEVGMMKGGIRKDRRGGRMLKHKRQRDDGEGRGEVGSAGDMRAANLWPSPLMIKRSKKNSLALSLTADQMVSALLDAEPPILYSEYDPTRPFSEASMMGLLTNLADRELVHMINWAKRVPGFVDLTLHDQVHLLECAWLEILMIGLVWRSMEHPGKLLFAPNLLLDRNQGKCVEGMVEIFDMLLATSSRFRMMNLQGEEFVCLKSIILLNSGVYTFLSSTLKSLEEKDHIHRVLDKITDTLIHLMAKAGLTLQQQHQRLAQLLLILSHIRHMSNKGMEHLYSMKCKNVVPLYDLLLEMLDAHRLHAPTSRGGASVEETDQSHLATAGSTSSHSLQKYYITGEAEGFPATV
Sequence of Steroid hormone receptor ERR1 (Homo sapiens) (P11474 whole entry, looked up, the tested form may be a part): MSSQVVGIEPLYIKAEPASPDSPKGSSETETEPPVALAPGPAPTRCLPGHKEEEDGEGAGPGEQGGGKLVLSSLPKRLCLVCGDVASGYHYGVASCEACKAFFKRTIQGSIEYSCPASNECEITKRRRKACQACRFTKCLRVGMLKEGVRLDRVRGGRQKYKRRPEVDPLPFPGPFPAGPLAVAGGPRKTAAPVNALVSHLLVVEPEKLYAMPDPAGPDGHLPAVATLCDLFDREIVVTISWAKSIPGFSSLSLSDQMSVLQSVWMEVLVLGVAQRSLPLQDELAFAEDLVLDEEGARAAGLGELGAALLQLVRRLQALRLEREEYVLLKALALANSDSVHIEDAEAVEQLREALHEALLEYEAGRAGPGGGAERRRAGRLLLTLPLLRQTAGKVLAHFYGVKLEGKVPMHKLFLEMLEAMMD
Sequence of Glucocorticoid receptor (Homo sapiens) (P04150 whole entry, looked up, the tested form may be a part): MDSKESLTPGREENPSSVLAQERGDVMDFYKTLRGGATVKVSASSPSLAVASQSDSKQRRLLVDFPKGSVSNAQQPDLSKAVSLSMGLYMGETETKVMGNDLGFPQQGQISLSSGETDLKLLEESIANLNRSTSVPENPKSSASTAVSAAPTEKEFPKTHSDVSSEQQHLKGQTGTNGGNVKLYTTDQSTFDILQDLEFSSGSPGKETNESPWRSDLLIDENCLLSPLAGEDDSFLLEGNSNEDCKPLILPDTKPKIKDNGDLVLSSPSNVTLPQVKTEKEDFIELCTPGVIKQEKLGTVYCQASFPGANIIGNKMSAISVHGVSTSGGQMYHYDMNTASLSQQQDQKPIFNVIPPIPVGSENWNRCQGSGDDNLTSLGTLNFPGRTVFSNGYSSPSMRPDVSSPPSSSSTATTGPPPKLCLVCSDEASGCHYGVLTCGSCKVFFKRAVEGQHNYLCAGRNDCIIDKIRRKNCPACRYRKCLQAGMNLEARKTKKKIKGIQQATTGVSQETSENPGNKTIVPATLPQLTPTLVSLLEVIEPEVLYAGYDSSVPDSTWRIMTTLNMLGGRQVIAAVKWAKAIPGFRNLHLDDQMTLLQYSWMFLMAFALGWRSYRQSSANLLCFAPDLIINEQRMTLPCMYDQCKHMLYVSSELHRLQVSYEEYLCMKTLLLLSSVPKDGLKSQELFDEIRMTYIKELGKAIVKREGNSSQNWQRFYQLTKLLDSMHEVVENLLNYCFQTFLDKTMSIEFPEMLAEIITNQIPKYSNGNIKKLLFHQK

Turning to `Nc1ncc([N+](=O)[O-])s1`, the compound was called inactive in test [1], in test [2], in [3], in [4], in test [5] and in test [6]. Further, the compound was classed as inactive in test [7], in test [8], in [9], in test [10], in test [11] and in test [12]. Further, the compound was classed as inactive in [13], in test [14], in test [15], in [16] and in test [17].

Turning to `C[C@@H]1C[C@@H]([C@H](O)CC2CC(=O)NC(=O)C2)C(=O)[C@@H](C)C1`, the concentration at half-maximal activity (AC50) (commonly the concentration giving half of the maximal activity seen) in test [1] was 27.5 µM (active); in [8] it was 8.48 µM (active) [middle of 4 runs]; in test [9] it was 0.191 µM (active); in test [13], 89.5 µM (active). For the same compound, the call in test [1], in test [2], in [3], in test [4], in test [5] and in test [6] was inactive. For the same compound, the compound was classed as inactive in test [7], in [9], in test [13], in [16] and in [18].

For the compound `COC(=O)Cc1ccccc1`, the call in [1], in test [2], in test [3], in test [4], in test [5] and in test [6] was inactive. The compound was classed as inactive in test [7], in [8], in [9], in test [10], in test [11] and in [19]. Further, the compound was called inactive in test [13] and in test [14].

Take `COc1cccc(C=O)c1`: the compound was called inactive in test [1], in test [2], in test [3], in test [4], in test [5] and in [6]. For the same compound, the call in [7], in test [8], in test [9], in test [11], in test [19] and in test [20] was inactive. In addition, the compound was classed as inactive in test [13], in test [14], in test [15] and in test [16]. Further, the concentration at half-maximal activity (AC50) in test [10] is 0.175 µM (active).
